Each structure is given as a SMILES string. This is part of a sample that, as a whole, favours compounds with a hit. Of some 83,000 tested, about 20% had one in any assay.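 Treatment: one concentration, 48 hours, 96-well format. Scoring: percent growth, with anything below 10 considered active.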 Unmarked numbers belong to inactive results. Active and inactive are the calls of the source.

Test in all cases: NCI-60 one-dose screen, 48 h (100 = growth as untreated, 0 = no growth, -100 = all killed)
One assay has as its system HCT-15 colon. The following applies: 10 µM unless noted.
For the next assay, the system named is HT29 colon. The following applies: 10 µM unless noted.
The subject of the next assay is SNB-75 CNS. The following applies: 10 µM unless noted.
A further assay has as its system SNB-19 CNS. Conditions: 10 µM unless noted.
In the next assay the test system is U251 CNS. The following applies: 10 µM unless noted.
A further assay deals with PC-3 prostate. The following applies: 10 µM unless noted.
The next assay deals with SK-MEL-5 melanoma. Conditions: 10 µM unless noted.
A further assay concerns UACC-62 melanoma. Conditions: 10 µM unless noted.
For the next assay, the system named is LOX IMVI melanoma. The following applies: 10 µM unless noted.
For the next assay, the system named is SK-MEL-28 melanoma. Conditions: 10 µM unless noted.
Another assay deals with SK-MEL-2 melanoma. Conditions: 10 µM.
A further assay has as its system EKVX NSCLC. The following applies: 10 µM unless noted.
The next assay has as its system SN12C renal. The following applies: 10 µM unless noted.
The subject of the next assay is UO-31 renal. The following applies: 10 µM unless noted.
The next assay relates to TK-10 renal. The following applies: 10 µM unless noted.
For a further assay, the system named is ACHN renal. Conditions: 10 µM unless noted.
The next assay deals with CCRF-CEM leukemia. Conditions: 10 µM unless noted.
Another assay concerns MOLT-4 leukemia. The following applies: 10 µM unless noted.
A further assay deals with A498 renal. The following applies: 10 µM unless noted.
For another assay, the system named is CAKI-1 renal. Conditions: 10 µM unless noted.

With `O=C1CC(c2cccc(F)c2)c2c(n[nH]c2-c2ccc(Cl)cc2)N1` (stereo unspecified), the growth with HCT-15 colon is 92.5%; in the assay with HT29 colon, 81.1%; with SNB-75 CNS, 97.3%; in the assay with SNB-19 CNS, 99.3%; in the assay on U251 CNS, 86.1%; with PC-3 prostate it was 80.5%. Moreover, the growth was 87.1% in the assay with SK-MEL-5 melanoma; 86.2% in the assay on UACC-62 melanoma; 96.9% in the assay on LOX IMVI melanoma; 107% in the assay on SK-MEL-28 melanoma; 110% with SK-MEL-2 melanoma; 85.1% in the assay on EKVX NSCLC. The growth in the assay on SN12C renal is 92.8%; with UO-31 renal, 79.3%; with TK-10 renal, 94.1%; with ACHN renal, 90%; with CCRF-CEM leukemia, 101%; in the assay with MOLT-4 leukemia, 88%.
Regarding `CCc1ccc(C2=C(O)C(=O)C(c3ccc(CC)cc3)=C(O)C2=O)cc1`, the growth in the assay with HCT-15 colon was 6.42% (active); with HT29 colon, 0.54% (active); with SNB-75 CNS, -16.9% (active); in the assay with SNB-19 CNS it was 8.83% (active); with U251 CNS, 1.63% (active); with PC-3 prostate it was 6.64% (active). Also, the growth in the assay on SK-MEL-5 melanoma is -58.7% (active); with UACC-62 melanoma, -44.1% (active); in the assay on LOX IMVI melanoma, 4.72% (active); in the assay on SK-MEL-28 melanoma, -19.2% (active); in the assay with SK-MEL-2 melanoma, -44.4% (active); in the assay with EKVX NSCLC it was -15% (active). The growth in the assay on SN12C renal was -6.25% (active); in the assay with UO-31 renal it was 0.57% (active); with TK-10 renal, 5.31% (active); with ACHN renal, -9.41% (active); with A498 renal, -31% (active); in the assay on MOLT-4 leukemia, -6.88% (active).
`CSc1nc2ncnc(SC)c2[nH]1`: the growth is 110% in the assay with HCT-15 colon; 89.6% in the assay on HT29 colon; 86.8% in the assay on SNB-75 CNS; 116% in the assay with SNB-19 CNS; 83.9% with U251 CNS; 91.6% with PC-3 prostate. Besides, the growth is 106% with SK-MEL-5 melanoma; 110% with UACC-62 melanoma; 99.3% in the assay on LOX IMVI melanoma; 107% with SK-MEL-28 melanoma; 99.4% in the assay on SK-MEL-2 melanoma; 94% in the assay on EKVX NSCLC. In addition, the growth in the assay with SN12C renal was 100%; in the assay with UO-31 renal, 82%; with TK-10 renal it was 99.8%; in the assay on ACHN renal, 103%; in the assay on CCRF-CEM leukemia, 105%; with MOLT-4 leukemia it was 98.9%.
Take `COc1cc(-c2cc(-c3ccc(Nc4ccnc5cc(Cl)ccc45)cc3)nc(N3CCOCC3)n2)cc(OC)c1OC`: the growth with HCT-15 colon was -29.8% (active); in the assay on HT29 colon, -21.8% (active); with SNB-75 CNS, -25.3% (active); with SNB-19 CNS, 28.8%; with U251 CNS it was -57.1% (active); in the assay on PC-3 prostate, -5.02% (active). The growth is 28% with SK-MEL-5 melanoma; 70.1% in the assay with UACC-62 melanoma; 4.79% (active) with LOX IMVI melanoma; 7.13% (active) in the assay on SK-MEL-28 melanoma; 83.9% in the assay with SK-MEL-2 melanoma; 30.9% in the assay on EKVX NSCLC. The growth was -11.9% (active) in the assay on SN12C renal; 37.5% with UO-31 renal; -75.9% (active) with TK-10 renal; 16.7% in the assay on ACHN renal; -4.98% (active) in the assay on CCRF-CEM leukemia; 19.6% in the assay with MOLT-4 leukemia.
With `N#Cc1c(NC(=O)c2ccco2)[n+]([O-])c2cc(F)c(F)cc2[n+]1[O-]`, the growth with HCT-15 colon was 70.5%; in the assay with HT29 colon, 93.6%; in the assay with SNB-75 CNS, 83.3%; in the assay on SNB-19 CNS, 85.7%; in the assay on U251 CNS, 92.3%; in the assay on PC-3 prostate it was 80.7%. Also, the growth with SK-MEL-5 melanoma was 61.3%; in the assay on UACC-62 melanoma, 88.4%; in the assay on LOX IMVI melanoma it was 83.4%; in the assay with SK-MEL-28 melanoma it was 94.5%; in the assay on SK-MEL-2 melanoma, 97.2%; with EKVX NSCLC it was 109%. Also, the growth is 94.9% in the assay on SN12C renal; 80.2% in the assay with TK-10 renal; 97.8% with ACHN renal; 66.7% with CAKI-1 renal; 67.2% with CCRF-CEM leukemia; 75% with MOLT-4 leukemia.
`Cc1cc(N2CCOCC2)nc(N(CCNc2ccnc3cc(Cl)ccc23)Cc2cccs2)n1`: the growth in the assay with HCT-15 colon was 17.8%; in the assay on HT29 colon, -43.1% (active); in the assay with SNB-75 CNS, -18.1% (active); with SNB-19 CNS, 56.5%; in the assay on U251 CNS, -10.5% (active); in the assay on PC-3 prostate it was 24.4%. For the same compound, the growth in the assay on SK-MEL-5 melanoma was -4.8% (active); in the assay on UACC-62 melanoma it was -24.6% (active); in the assay on LOX IMVI melanoma it was -72.1% (active); in the assay on SK-MEL-28 melanoma, 11.6%; in the assay on SK-MEL-2 melanoma it was -39.4% (active); in the assay with EKVX NSCLC, 51.5%. Besides, the growth in the assay on SN12C renal is 42.3%; in the assay with UO-31 renal, -8.69% (active); in the assay on TK-10 renal it was 19.4%; in the assay with ACHN renal, 1.88% (active); in the assay with CCRF-CEM leukemia, 6.42% (active); in the assay on MOLT-4 leukemia, -9.25% (active).
As to `COc1cc2c(cc1OCCCCN1CCN(CC(=O)Nc3ccc(Cl)cc3C(=O)c3ccccc3Cl)CC1)N=CC1CCCN1C2=O` (stereo unspecified), the growth with HCT-15 colon is -65.6% (active); with HT29 colon it was -61.4% (active); with SNB-75 CNS, -84.7% (active); with SNB-19 CNS, -57.3% (active); in the assay with U251 CNS, -88.4% (active); in the assay with PC-3 prostate, -98.6% (active). Moreover, the growth was -92.6% (active) with SK-MEL-5 melanoma; -85.1% (active) in the assay on UACC-62 melanoma; -84.4% (active) in the assay on LOX IMVI melanoma; -86% (active) in the assay with SK-MEL-28 melanoma; -67.5% (active) in the assay with SK-MEL-2 melanoma; -79% (active) in the assay with EKVX NSCLC. The growth with SN12C renal was -81.1% (active); in the assay on TK-10 renal, -90.1% (active); in the assay with ACHN renal, -92.4% (active); with CAKI-1 renal, -89.8% (active); with A498 renal, -97.2% (active); with CCRF-CEM leukemia it was -59.8% (active). For the same compound, the growth in the assay on MOLT-4 leukemia is -44.7% (active).
As for `CC(C)C1CCC(C)C(C2(C#N)C(N)=NC(N)=C2C#N)C1=O` (stereo unspecified), the growth in the assay with HCT-15 colon is 101%; with HT29 colon, 96.2%; with SNB-75 CNS, 84%; with SNB-19 CNS, 101%; in the assay on U251 CNS, 99.7%; with PC-3 prostate, 86%. Besides, the growth in the assay on SK-MEL-5 melanoma was 101%; in the assay on UACC-62 melanoma, 102%; with LOX IMVI melanoma, 92.5%; in the assay with SK-MEL-28 melanoma, 107%; in the assay on SK-MEL-2 melanoma, 109%; with EKVX NSCLC it was 94.4%. Further, the growth in the assay with SN12C renal was 100%; with UO-31 renal, 80.2%; with TK-10 renal, 115%; with ACHN renal it was 107%; in the assay with A498 renal, 105%; with CCRF-CEM leukemia it was 103%. In addition, in the assay on MOLT-4 leukemia, the growth was 96.1%.

(Values after PubChem BioAssay (NCI).)
